In all, about 2,300 compounds went through this assay and about 790 (34%) were called active. How the calls were made is not given here. This is one part of the list. Potency and affinity values are given separately.
Assay: THP-1 cell cytotoxicity, dose response, cytotoxicity control for non-replicating M. tuberculosis project (AID 489025)
Conditions: THP-1 cell viability; series mostly up to 40 µM; viability: at the top concentration

Compound | viability
CC1=NN(C(=O)c2csc(C)c2)C(O)(C(F)(F)F)C1 (configuration not stated) | 111% (inactive)
CC1=NN(C(=O)c2ccoc2C)C(O)(C(F)(F)F)C1 (configuration not stated) | 92.6% (inactive)
CCC(=O)c1ccc(OCC(=O)OCC(=O)c2cc(C)n(C3CC3)c2C)cc1 | 106% (inactive)
Cc1ccsc1C(=O)OCC(=O)NCCC1=CCCCC1 | 87.4% (inactive)
NCCCN1CCOCC1 | 100% (inactive)
O=C1CC(N2CCC(C(=O)N3CCCCC3)CC2)C(=O)N1 (configuration not stated) | 123% (inactive)
COC(=O)c1cc(/C=C/c2ccccc2)on1 | 89.5% (inactive)
COc1ccc(C(=O)CC(=O)C(=O)NCCc2cccc(C)c2)cc1 | 99.6% (inactive)
O=C1NC(=O)N(Cc2ccco2)C(=O)/C1=C\c1cccn1CCOc1ccc(Cl)cc1 | 93.3% (inactive)
CC(=O)c1c(O)cc(=O)n(-c2ccccc2)c1-c1ccc(C)cc1 | 125% (inactive)
O=C(N/N=C/c1ccc(O)cc1)c1cccc(C(F)(F)F)c1 | 82.2% (inactive)
O=C(Nc1nnc(C2=COCCO2)o1)c1cccc(C(F)(F)F)c1 | 73.8% (inactive)
Cc1cc(NC(=O)COC(=O)COc2ccc(C(=O)c3ccccc3)cc2)no1 | 110% (inactive)
CC1=NN(C(=O)c2ccccc2Cl)C(O)(c2ccccc2)C1 (configuration not stated) | 116% (inactive)
CC1=NN(C(=O)c2ccccc2F)C(O)(c2ccc(Cl)cc2)C1 (configuration not stated) | 83.9% (inactive)
CC1=NN(C(=O)COc2ccccc2)C(O)(c2ccccc2)C1 (configuration not stated) | 106% (inactive)
CC1=NN(C(=O)c2ccc(C)o2)C(O)(c2ccccc2)C1 (configuration not stated) | 107% (inactive)
CSc1ccc(COC(=O)CCS(=O)(=O)c2ccc(C)cc2)cc1 | 116% (inactive)
CCc1nnc(NC(=O)CN2CCN(c3ccccc3F)CC2)s1 | 96.1% (inactive)
CCOC(=O)COc1c(-c2ccc(OC)cc2)oc2ccccc2c1=O | 110% (inactive)
O=C(OCc1nnc(-c2ccccc2)o1)c1cc([N+](=O)[O-])ccc1Cl | 122% (inactive)
CCCOc1ccc(N2CC(C(=O)Nc3ccccc3F)CC2=O)cc1 (configuration not stated) | 110% (inactive)
O=C(NC(=S)N1CCN(Cc2ccc3c(c2)OCO3)CC1)c1ccc(Cl)cc1 | 72.2% (inactive)
Nc1ccc(Nc2ccccc2)cc1 | 86.8% (inactive)
CC(C)=CCN1CCN(CCC2=C(C)CCCC2(C)C)CC1CCO (configuration not stated) | 80% (inactive)

Compound | viability
CC(C)c1ccc(OCC(=O)NC2=NCCS2)cc1 | 97% (inactive)
O=C(/C=C/Nc1ccccc1O)c1ccco1 | 123% (inactive)
O=C(Oc1ccccc1)c1ccc(NC(=O)c2ccco2)cc1 | 94.9% (inactive)
CC1=NN(C(=O)COc2ccccc2C)C(O)(c2ccc(Cl)cc2)C1 (configuration not stated) | 70.8% (inactive)
CC(C)(C)OC(=O)N/N=C\c1ccc(OC(=O)c2ccco2)cc1 | 113% (inactive)
O=C(Nc1nccs1)c1ccc(Br)cc1 | 90.7% (inactive)
O=C(CNC(=O)c1ccc(Br)cc1)c1ccc(Br)cc1 | 101% (inactive)
O=C(CNC(=O)c1ccccc1)OC1CCCCC1 | 92.2% (inactive)
O=[N+]([O-])c1ncccc1Oc1nc(-c2cccnc2)nc2ccccc12 | 88% (inactive)
CCOc1ccc(N2CC(=O)Nc3ccccc3NCC2=O)cc1 | 92.6% (inactive)
CCOc1cc(/C=N/NC(=O)c2ccccn2)ccc1OC(=O)c1cccs1 | 115% (inactive)
CCOc1ccc(OCc2ccc(C(=O)OCc3ccccn3)o2)cc1 | 106% (inactive)
COC(=O)c1ccc(COC(=O)c2ccccn2)cc1 | 121% (inactive)
O=C(N[C@@H]1C[C@H]2CC[C@@H]1C2)c1ccco1 | 123% (inactive)
Clc1ccc(SCCOCCN2CCc3ccccc3C2)cc1 | 87.8% (inactive)
O=C(OCn1nnc2ccccc2c1=O)c1cccs1 | 121% (inactive)
COc1ccccc1C1=NOC(COC(=O)c2ccc([N+](=O)[O-])cc2)C1 (configuration not stated) | 100% (inactive)
Fc1ccc(-c2nnc(CSc3nnc(-c4cccs4)o3)o2)cc1 | 104% (inactive)
Cc1ccc(-c2nnc(-c3cccs3)o2)cc1 | 117% (inactive)
Fc1ccc(-c2nnc(-c3ccc(F)cc3)o2)cc1 | 92.1% (inactive)
COc1cccc(OCc2nnc(-c3cccs3)o2)c1 | 119% (inactive)
O=C1N=c2ccccc2=C1c1c(O)n(-c2cccc(F)c2)[nH]c1=O | 120% (inactive)
CCCn1nnnc1NCc1ccc(C(C)C)cc1 | 117% (inactive)
Cc1ccnc(-n2c(C)cc(/C=C3\C(=O)NC(=S)N(C)C3=O)c2C)c1 | 106% (inactive)
CCn1c(O)c(C(=O)CC2NCCc3ccccc32)c(=O)n(CC)c1=S (configuration not stated) | 108% (inactive)

Compound | viability
Cc1cc(C)c2c(=O)n(CC(=O)Nc3cccc(Cl)c3C)sc2n1 | 90.7% (inactive)
CCOc1ccc(NC(=O)CCc2ccc(C)o2)cc1 | 126% (inactive)
COC(=O)COc1ccc(-c2ccccc2)cc1C=O | 97.4% (inactive)
COc1ccc(-c2cc(O)cc(O)c2)cc1 | 116% (inactive)
Cc1ccc(OC(=O)CCS(=O)(=O)c2ccc(C)cc2)cc1 | 110% (inactive)
COc1ccc(OCCOC(=O)CCS(=O)(=O)c2ccc(C)cc2)cc1 | 86.2% (inactive)
COc1ccc(-c2cc(=O)oc(-c3cccc(C)c3)n2)cc1 | 101% (inactive)
COC(=O)c1ccc(COC(=O)CCS(=O)(=O)c2ccc(C)cc2)cc1 | 96.7% (inactive)
COC(=O)COc1ccc2c(=O)c(-c3ccccc3)coc2c1 | 106% (inactive)
Cc1cc(Br)ccc1OCC(=O)NNC(=O)C(=O)Nc1ccccc1 | 111% (inactive)
O=C1CCCC(O)=C1C=Nc1ccc2c(c1)oc1ccccc12 | 95.8% (inactive)
C(#CCN1CCOCC1)COCc1ccccc1 | 105% (inactive)
CC(CCc1ccccc1)NC(=O)COC(=O)c1cccs1 (configuration not stated) | 117% (inactive)
Cc1nc2scc(-c3ccccc3)c2c(=O)o1 | 110% (inactive)
CCN(CC)c1ccc(NC2CC(=O)N(CCc3ccc(OC)cc3)C2=O)cc1 (configuration not stated) | 86.6% (inactive)
O=C(OCc1nnc(-c2ccccc2)o1)c1ccc(Br)o1 | 109% (inactive)
CCCOC(=O)c1ccc(NC(=O)C2C3C=CC(O3)C2C(=O)O)cc1 (configuration not stated) | 107% (inactive)
C=CCNc1nc(C(=O)OCC(=O)c2cccc(Br)c2)cs1 | 112% (inactive)
Fc1cccc2sc(N3CCCC3)nc12 | 99.3% (inactive)
Cc1ccc(C(=O)N/N=C/C=C/c2ccccc2)cc1 | 88.7% (inactive)
Cc1ccc(NC(=S)C2=C(O)c3sccc3N(C)S2(=O)=O)cc1 | 103% (inactive)
O=C(CCNc1ccc(Cl)c(C(F)(F)F)c1)c1ccco1 | 103% (inactive)
C/C(=N\NC(=O)c1ccccc1)c1nc2ccccc2n1C | 116% (inactive)
O=C(NCCSc1ccccc1)c1ccc(Br)cc1 | 99.8% (inactive)
COc1ccc(NC(=O)c2nc3ccccc3s2)cc1 | 115% (inactive)

Compound | viability
CN(C)c1ccc(NC(=O)COC(=O)c2cc(Cl)ccc2[N+](=O)[O-])cc1 | 123% (inactive)
CCOC(=O)CNc1ccc(C(=O)OCC)cc1[N+](=O)[O-] | 116% (inactive)
CC(C)=CCN1CCN(Cc2cn(C(C)C)c3ccccc23)CC1CCO (configuration not stated) | 85.5% (inactive)
COc1cccc2cc(-c3nc4ccccc4[nH]3)c(=O)oc12 | 107% (inactive)
CSc1nc(=S)cc(C)[nH]1 | 122% (inactive)
CC(NC(=O)c1cc([N+](=O)[O-])cc([N+](=O)[O-])c1)c1ccc(-n2ccnc2)cc1 (configuration not stated) | 111% (inactive)
COc1cccc(NC(=O)c2cnc(SC)nc2)c1 | 101% (inactive)
COc1ccccc1NC(=O)c1cnc(SC)nc1 | 108% (inactive)
Cc1ccc(S(=O)(=O)NCc2ccc(C(=O)NCCCN3CCC(Cc4ccccc4)CC3)cc2)cc1 | 92.3% (inactive)
Nc1c(Cl)cc(Cl)cc1C(=O)OCC(=O)N1CCCC1 | 80% (inactive)
COc1ccccc1-c1cc(SC)c(C#N)c(=O)o1 | 97.9% (inactive)
COc1ccccc1-c1nnc(-c2ccc(C)cc2)o1 | 70.8% (inactive)
CC(=O)c1ccc(OCC(=O)Nc2ccc3c(c2)CCC3)cc1 | 90.6% (inactive)
Cc1nnc(N/N=C/c2ccc(-c3ccc(Br)cc3)o2)n1N | 104% (inactive)
CC(=O)N(c1nnc(-c2ccc(C)cc2)s1)C1CCCC1 | 99.3% (inactive)
CC1=NN(C(=O)c2csc(C(C)C)c2)C(O)(C(F)(F)F)C1 (configuration not stated) | 109% (inactive)
CC1=NN(C(=O)CCCc2ccccc2)C(O)(C(F)(F)F)C1 (configuration not stated) | 103% (inactive)
O=C(c1ccccc1[N+](=O)[O-])N1N=C(c2ccccc2)CC1(O)C(F)(F)F (configuration not stated) | 85.2% (inactive)
CC1=NN(C(=O)c2cc(C)nn2C)C(O)(C(F)(F)F)C1 (configuration not stated) | 112% (inactive)
CCOC(=O)C1=C(C)NC(=O)NC1c1ccc(-c2ccc(F)cc2)o1 (configuration not stated) | 100% (inactive)
COc1cccc(-c2nc(C=O)cs2)c1 | 99.6% (inactive)
CCOC(=O)c1cc(-c2cccc([N+](=O)[O-])c2)on1 | 95.3% (inactive)
CC(NC(=O)c1cccc(F)c1)C1CC2CCC1C2 (configuration not stated) | 93.8% (inactive)
COc1ccc(CNC(=O)COC(=O)C2CC3C=CC2C3)cc1 (configuration not stated) | 114% (inactive)
CCCCNC(=O)Nc1nnc(-c2ccc(Cl)cc2)o1 | 89.7% (inactive)

Compound | viability
O=C(CCN1CCC(c2cccs2)=N1)c1cccs1 | 91.7% (inactive)
O=c1ccn(-c2ccccc2)[nH]1 | 120% (inactive)
COC(=O)c1ccc(CO/N=C/c2ccc(OC)cc2)o1 | 117% (inactive)
CCOC(=O)c1c(-c2ccc(C)o2)csc1NC(=O)CN1CCCCC1 | 76.7% (inactive)
Cc1ccc(C(=O)COC(=O)CCc2ccc(S(=O)(=O)N3CCCCC3)cc2)cc1 | 130% (inactive)
Cc1ccc(OCC(=O)N2CCCc3ccccc32)cc1 | 76% (inactive)
COc1cc2c(cc1OC)CN(CCC(=O)c1ccc(Br)cc1)CC2 | 94.5% (inactive)
CC(C)Oc1ccc(CNC(=O)Oc2ccccc2)cc1 | 112% (inactive)
COc1ccc(C(=O)CCNc2ccc(F)cc2)cc1 | 94.5% (inactive)
COc1ccc(C(C)NC(=O)CCc2ccccc2)cc1 (configuration not stated) | 105% (inactive)
COc1ccc(C(O)CNc2ccc(C)cc2)cc1 (configuration not stated) | 86.4% (inactive)
COc1ccc(OC(=O)C(C)N2C(=O)c3ccccc3C2=O)cc1 (configuration not stated) | 123% (inactive)
CN(C)Cc1ccccc1Sc1ccccc1Br | 93% (inactive)
COC(=O)COc1ccc2c(-c3ccc(OC)cc3)cc(=O)oc2c1 | 106% (inactive)
O=C(Nc1c(F)cc(F)cc1Br)c1cc(-c2ccccc2)on1 | 110% (inactive)
Cc1ccc(C)c(-c2csc(NC(=O)c3cnccn3)n2)c1 | 98.3% (inactive)
O=C(NNc1nc2cc3c(cc2s1)OCCO3)c1ccccc1 | 94.1% (inactive)
O=C(Nc1nccs1)c1ccccn1 | 103% (inactive)
CCOc1ccc2nc(/N=C/c3nc(-c4ccccc4)oc3O)sc2c1 | 113% (inactive)
Cc1nc2ccc(OC(=O)c3ccccc3)cc2s1 | 126% (inactive)
CCOCC(=O)Nc1nc2ccc(C)cc2s1 | 103% (inactive)
O=C(CCN1CCC(c2ccccc2)C1)c1ccccc1 (configuration not stated) | 82.5% (inactive)
